Measured values: PubChem BioAssay AID1159580 (chemical genetic matrix, 2015)
Values joined by “and” are separate entries in the source; they are usually repeats but may differ in a detail not shown here. Identical values can stand only once. In all, about 5,500 compounds went through this assay and about 2,000 (36%) were called active. Inconclusive results (about 18%) are left out. No stated cut-off is given here; in the data, active means normalized growth mostly below about 0.91 (no sharp cut-off); inconclusive means no clear call, values can overlap the other calls; inactive means mostly above about 0.92. This is one part of the list.

Assay: chemical genetic growth profiling, strain panel (AID 1159580);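 further: tested at 20 µM; growth read once vehicle control cultures reached saturation at 30 °C; 1 = growth at the plate median or of vehicle wells; lower values mean less growth of the strain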
Details: growth OD

Measured: normalized growth

CC(C)=CCCC1(C)C=Cc2c(O)c3c(c(CC=C(C)C)c2O1)OC12C(CC4CC1C(C)(C)OC2(C/C=C(/C)C(=O)O)C4O)C3=O (configuration not stated)
inactive: S. cerevisiae deletion strains, locus YAL013W, strain DEP1, active compounds read low 1.01 | S. cerevisiae deletion strains, locus YBR021W, strain FUR4, active compounds read low 1.07 | S. cerevisiae deletion strains, locus YBR229C, strain ROT2, active compounds read low 0.959 | S. cerevisiae deletion strains, locus YCL029C, strain bik1, active compounds read low 0.994 | S. cerevisiae deletion strains, locus YDL035C, strain GPR1, active compounds read low 0.961 | S. cerevisiae deletion strains, locus YDL074C, strain BRE1, active compounds read low 1.01 | S. cerevisiae deletion strains, locus YDL101C, strain DUN1, active compounds read low 0.978 | S. cerevisiae deletion strains, locus YDL185W, strain tfp1, active compounds read low 0.997 | S. cerevisiae deletion strains, locus YDL192W, strain arf1, active compounds read low 0.947 | S. cerevisiae deletion strains, locus YDR101C, strain arx1, active compounds read low 0.96 | S. cerevisiae deletion strains, locus YDR162C, strain NBP2, active compounds read low 0.851 | S. cerevisiae deletion strains, locus YDR318W, strain mcm21, active compounds read low 0.988 | S. cerevisiae deletion strains, locus YDR388W, active compounds read low 0.99 | S. cerevisiae deletion strains, locus YDR502C, strain sam2, active compounds read low 1.02 | S. cerevisiae deletion strains, locus YEL061C, strain CIN8, active compounds read low 0.989 | S. cerevisiae deletion strains, locus YER110C, active compounds read low 0.981 | S. cerevisiae deletion strains, locus YER155C, strain BEM2, active compounds read low 1.04 | S. cerevisiae deletion strains, locus YER167W, strain BCK2, active compounds read low 1.01 | S. cerevisiae deletion strains, locus YGL078C, strain dbp3, active compounds read low 1.01 | S. cerevisiae deletion strains, locus YGL086W, strain mad1, active compounds read low 0.993 | S. cerevisiae deletion strains, locus YGL248W, strain PDE1, active compounds read low 0.994 | S. cerevisiae deletion strains, locus YGR135W, strain pre9, active compounds read low 1.06 | S. cerevisiae deletion strains, locus YGR229C, strain SMI1, active compounds read low 0.988 | S. cerevisiae deletion strains, locus YGR252W, strain gcn5, active compounds read low 1.17 | S. cerevisiae deletion strains, locus YHR030C, strain SLT2, active compounds read low 1.01 and 0.984 | S. cerevisiae deletion strains, locus YHR079C, strain IRE1 (second series), active compounds read low 0.981 | S. cerevisiae deletion strains, locus YHR079C, strain IRE1, active compounds read low 0.985 | S. cerevisiae deletion strains, locus YHR094C, strain hxt1, active compounds read low 1 | S. cerevisiae deletion strains, locus YHR129C, strain ARP1, active compounds read low 1.02 | S. cerevisiae deletion strains, locus YHR200W, strain rpn10, active compounds read low 1.01 | S. cerevisiae deletion strains, locus YIL066C, strain RNR3, active compounds read low 0.97 | S. cerevisiae deletion strains, locus YIL073C, strain SPO22, active compounds read low 1.07 | S. cerevisiae deletion strains, locus YIL125W, strain kgd1, active compounds read low 0.992 | S. cerevisiae deletion strains, locus YIR030C, strain dcg1, active compounds read low 0.997 | S. cerevisiae deletion strains, locus YJL095W, strain BCK1, active compounds read low 0.884 and 1.01 | S. cerevisiae deletion strains, locus YJL134W, strain LCB3, active compounds read low 0.993 | S. cerevisiae deletion strains, locus YJL168C, strain set2, active compounds read low 0.995 | S. cerevisiae deletion strains, locus YJL187C, strain SWE1 (second series), active compounds read low 0.972 | S. cerevisiae deletion strains, locus YJR066W, strain TOR1, active compounds read low 0.935 | S. cerevisiae deletion strains, locus YKL009W, strain mrt4, active compounds read low 1.02 | S. cerevisiae deletion strains, locus YKL068W, active compounds read low 0.996 | S. cerevisiae deletion strains, locus YKL085W, strain MDH1 (second series), active compounds read low 1.02 | S. cerevisiae deletion strains, locus YKL085W, strain MDH1, active compounds read low 1.02 | S. cerevisiae deletion strains, locus YKL190W, strain CNB1, active compounds read low 0.988 | S. cerevisiae deletion strains, locus YKR001C, strain vps1, active compounds read low 0.961 | S. cerevisiae deletion strains, locus YLR039C, strain RIC1, active compounds read low 0.774 | S. cerevisiae deletion strains, locus YLR058C, strain SHM2, active compounds read low 0.98 | S. cerevisiae deletion strains, locus YLR102C, strain apc9, active compounds read low 1.01 | S. cerevisiae deletion strains, locus YLR113W, strain HOG1, active compounds read low 0.92 | S. cerevisiae deletion strains, locus YLR268W, strain sec22, active compounds read low 0.93 | S. cerevisiae deletion strains, locus YLR330W, strain CHS5, active compounds read low 1.01 | S. cerevisiae deletion strains, locus YLR342W, strain FKS1 (second series), active compounds read low 0.96 | S. cerevisiae deletion strains, locus YLR371W, strain rom2, active compounds read low 1.03 | S. cerevisiae deletion strains, locus YLR418C, strain cdc73, active compounds read low 0.936 | S. cerevisiae deletion strains, locus YML016C, strain PPZ1, active compounds read low 0.987 | S. cerevisiae deletion strains, locus YML032C, strain rad52, active compounds read low 0.978 | S. cerevisiae deletion strains, locus YML124C, strain tub3, active compounds read low 1.01 | S. cerevisiae deletion strains, locus YMR078C, strain ctf18, active compounds read low 0.997 | S. cerevisiae deletion strains, locus YMR223W, strain ubp8, active compounds read low 0.991 | S. cerevisiae deletion strains, locus YMR307W, strain GAS1, active compounds read low 0.95 | S. cerevisiae deletion strains, locus YNL067W, strain RPL9B, active compounds read low 0.996 | S. cerevisiae deletion strains, locus YNL128W, strain TEP1, active compounds read low 0.967 | S. cerevisiae deletion strains, locus YNL153C, strain GIM3, active compounds read low 1.04 | S. cerevisiae deletion strains, locus YNL183C, strain NPR1, active compounds read low 0.936 | S. cerevisiae deletion strains, locus YNL233W, strain BNI4, active compounds read low 1.06 | S. cerevisiae deletion strains, locus YNL250W, strain rad50, active compounds read low 0.993 | S. cerevisiae deletion strains, locus YNL271C, strain bni1, active compounds read low 0.99 | S. cerevisiae deletion strains, locus YNL298W, strain CLA4, active compounds read low 0.986 | S. cerevisiae deletion strains, locus YNL307C, strain MCK1, active compounds read low 0.942 | S. cerevisiae deletion strains, locus YNL322C, strain KRE1, active compounds read low 1 | S. cerevisiae deletion strains, locus YNR052C, strain pop2, active compounds read low 1 | S. cerevisiae deletion strains, locus YOL012C, strain htz1 1.58 | S. cerevisiae deletion strains, locus YOL147C, strain pex11, active compounds read low 1 | S. cerevisiae deletion strains, locus YOR061W, strain CKA2, active compounds read low 0.967 | S. cerevisiae deletion strains, locus YOR069W, strain VPS5, active compounds read low 0.988 | S. cerevisiae deletion strains, locus YOR136W, strain idh2, active compounds read low 1.01 | S. cerevisiae deletion strains, locus YOR144C, strain elg1, active compounds read low 1 | S. cerevisiae deletion strains, locus YOR184W, strain ser1, active compounds read low 0.903 | S. cerevisiae deletion strains, locus YOR231W, strain MKK1, active compounds read low 0.963 | S. cerevisiae deletion strains, locus YOR316C, strain cot1, active compounds read low 0.994 | S. cerevisiae deletion strains, locus YPL256C, strain CLN2, active compounds read low 0.957 | S. cerevisiae deletion strains, locus YPR119W, strain clb2, active compounds read low 0.994 | S. cerevisiae deletion strains, locus YPR141C, strain kar3, active compounds read low 0.991 | S. cerevisiae deletion strains, locus YPR163C, strain tif3, active compounds read low 0.967 | S. cerevisiae deletion strains, locus YPR167C, strain met16, active compounds read low 1.02 | S. cerevisiae deletion strains, strain wtn01, active compounds read low 0.972 | S. cerevisiae strains, strain wild type, active compounds read low 0.968
